The assay has as its target T1, CRBN, Q96SW2.
T1 chain: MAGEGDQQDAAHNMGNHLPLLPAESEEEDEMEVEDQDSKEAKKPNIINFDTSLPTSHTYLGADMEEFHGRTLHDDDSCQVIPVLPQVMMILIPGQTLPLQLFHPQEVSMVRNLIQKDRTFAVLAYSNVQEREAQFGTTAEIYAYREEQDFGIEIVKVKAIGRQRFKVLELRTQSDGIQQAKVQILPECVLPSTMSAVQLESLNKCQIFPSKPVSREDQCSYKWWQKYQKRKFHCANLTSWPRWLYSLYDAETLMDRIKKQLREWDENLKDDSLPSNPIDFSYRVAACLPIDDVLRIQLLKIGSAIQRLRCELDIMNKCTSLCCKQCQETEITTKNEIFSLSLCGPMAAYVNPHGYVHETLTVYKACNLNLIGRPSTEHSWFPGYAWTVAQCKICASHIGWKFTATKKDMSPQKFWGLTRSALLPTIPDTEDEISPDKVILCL
The assay is described as follows: log2 fold change of degron read counts, EGFP-low vs EGFP+ sorted cells (limma voom), compound-induced degradation; higher = more compound-induced degradation of the degron-EGFP fusion; degrons are variants of IKZF1/3 zinc finger 2; compound dose not given here. The note with it: Jurkat, 18 h.

[1] abbreviates: compound: compound 19 (5-tert-butyl-thalidomide).
[2] abbreviates: compound: compound 22 (5-morpholino-thalidomide).
[3] abbreviates: compound: compound 33 (diphenyl IMiD analogue).

The text below walks through data of the supplement of paper PMC12645437, “Orthogonal IMiD-Degron Pairs Induce Selective Protein Degradation in Cells” (ACS Chemical Biology, 2025).

The full ranking holds about 8,300 sequences; the median of “log2 fold change of degron read counts, EGFP-low vs EGFP+ sorted cells (limma voom), compound-induced degradation” is about -1.1, and the highest 2% start at about 3.2. The list comes from a sample in which the highest values are over-represented; it also holds similar and randomly drawn sequences.
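Further: pooled lentiviral library of zinc finger degron-EGFP fusions in mCherry-positive Jurkat cells, FACS-sorted after compound exposure, with degron abundance counted by next-generation sequencing.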

Regarding FKCNICGATFTQKGNLLRHIKL [46F_47K_49N_50I_52G_53A_54T_55F_67L_, Q9UKT9], the “log2 fold change of degron read counts” value was -2.19 under setting [1], -2.52 under setting [2], -3.31 under setting [3] and -1.21 (compound: thalidomide).
As to FACDICGAGFTQKGNLLRHIKL [46F_47A_49D_50I_52G_53A_54G_55F_67L_, Q9UKT9], the “log2 fold change of degron read counts” value is, setting by setting: under setting [1], 2.54; under setting [2], 0.463; under setting [3], -0.84; (compound: thalidomide) -1.45.
For FECPICGRFFTQKGNLLRHIKL [46F_47E_49P_50I_52G_53R_54F_55F_67L_, Q9UKT9] the same measures were -1.85, -1.84, -0.566 and 0.632.
Turning to FFCEICGHTFTQKGNLLRHIKL [46F_47F_49E_50I_52G_53H_54T_55F_67L_, Q9UKT9], the “log2 fold change of degron read counts” value runs as follows: under setting [1], -2.85; under setting [2], -2.26; under setting [3], -2.37; (compound: thalidomide) -2.09.
For FYCEQCGALFTQKGNLLRHIKL [46F_47Y_49E_50Q_52G_53A_54L_55F_67L_, Q9UKT9] the same measures were -0.0809, 0.128, -0.131 and -1.75.
For the sequence FYCPICGRAFTQKGNLLRHIKL [46F_47Y_49P_50I_52G_53R_54A_55F_67L_, Q9UKT9], the “log2 fold change of degron read counts” value by setting is: under setting [1], -3.1; under setting [2], -2.69; under setting [3], -2.69; (compound: thalidomide) -3.4.
In the case of FHCPQCGATFTQKGNLLRHIKL [46F_47H_49P_50Q_52G_53A_54T_55F_67L_, Q9UKT9], the “log2 fold change of degron read counts” value is -1.34 under setting [1], -1.81 under setting [2], 0.0255 under setting [3] and -1.77 (compound: thalidomide).
Turning to FRCDVCGAEFTQKGNLLRHIKL [46F_47R_49D_50V_52G_53A_54E_55F_67L_, Q9UKT9], the “log2 fold change of degron read counts” value was -2.43 under setting [1], -1.82 under setting [2], 0.12 under setting [3] and -1.26 (compound: thalidomide).
As for FMCDVCGATFTQKGNLLRHIKL [46F_47M_49D_50V_52G_53A_54T_55F_67L_, Q9UKT9], the “log2 fold change of degron read counts” value is -2.12 under setting [1], -2.03 under setting [2], 0.562 under setting [3] and -1.29 (compound: thalidomide).
For FICPICGALFTQKGNLLRHIKL [46F_47I_49P_50I_52G_53A_54L_55F_67L_, Q9UKT9] the same measures were -1.19, 0.987, 1.39 and 1.34.
Regarding LMCPICGFACTQKGNLLRHIKL [46L_47M_49P_50I_52G_53F_54A_55C_67L_, Q9UKT9], the “log2 fold change of degron read counts” value by setting is: under setting [1], 1.55; under setting [2], 2.48; under setting [3], 2.86; (compound: thalidomide) 2.97.
As to LICPICGFACTQKGNLLRHIKL [46L_47I_49P_50I_52G_53F_54A_55C_67L_, Q9UKT9], the “log2 fold change of degron read counts” value under setting [1] is 0.747, the “log2 fold change of degron read counts” value under setting [2] was determined as 2.69, the “log2 fold change of degron read counts” value under setting [3] came out at 1.82 and the “log2 fold change of degron read counts” value (compound: thalidomide) came out at 2.87.
On to LQCPICGFACTQKGNLLRHIKL [46L_47Q_49P_50I_52G_53F_54A_55C_67L_, Q9UKT9], for which the “log2 fold change of degron read counts” value came to 2.66 under setting [1], 2.96 under setting [2], 2.47 under setting [3] and 3.55 (compound: thalidomide).
For LWCPICGFACTQKGNLLRHIKL [46L_47W_49P_50I_52G_53F_54A_55C_67L_, Q9UKT9], in that order: 2.95, 3.32, 2.72 and 1.84.
For LLCPICGFACTQKGNLLRHIKL [46L_47L_49P_50I_52G_53F_54A_55C_67L_, Q9UKT9], in that order: 0.701, 0.253, 1.48 and 1.92.
On to LFCPICGFGCTQKGNLLRHIKL [46L_47F_49P_50I_52G_53F_54G_55C_67L_, Q9UKT9], for which the “log2 fold change of degron read counts” value under setting [1] was determined as 3.06, the “log2 fold change of degron read counts” value under setting [2] came out at 2.74, the “log2 fold change of degron read counts” value under setting [3] was determined as 2.03 and the “log2 fold change of degron read counts” value (compound: thalidomide) stood at 1.48.
As to LYCPICGFGCTQKGNLLRHIKL [46L_47Y_49P_50I_52G_53F_54G_55C_67L_, Q9UKT9], the “log2 fold change of degron read counts” value is 3.31 under setting [1], 2.96 under setting [2], 2.48 under setting [3] and 1.46 (compound: thalidomide).
With LRCPICGFGCTQKGNLLRHIKL [46L_47R_49P_50I_52G_53F_54G_55C_67L_, Q9UKT9], the “log2 fold change of degron read counts” value stood at 2.74 under setting [1], 2.14 under setting [2], 2.33 under setting [3] and 2.47 (compound: thalidomide).
For LGCPICGFACTQKGNLLRHIKL [46L_47G_49P_50I_52G_53F_54A_55C_67L_, Q9UKT9] the same measures were 3.1, 2.1, 1.7 and 1.09.
